Shown are actives, neighbours in structure and some others; about 11% of the full set was active somewhere.
HEK293 tox = kills HEK 293 cells; hit rate 6.6% among 94,000; HEK 293 viability, ATP luminescence (CellTiter-Glo), 48-72 h; Potency, µM (series often up to 115 µM), for inactives: at the highest dose activity change, negative = cytotoxicity, most hits filed as inhibitors; active means well fitted curve in the direction sought with a large enough effect; inconclusive means small, poorly fitted or top-dose-only effect, or another doubt; inactive means no such curve, though single readings can be large; an effect the other way counts as inactive or inconclusive; further: on the % scale 0 is the no-effect control and ±100 the full control effect; nearly all actives have a fitted effect of over 60% in size
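HEK 293 cells seeded at 250 cells/well were exposed to compound for 48 or 72 hr at 37 degree Celsius. Viability taken as ATP content by CellTiter-Glo luminescence.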
NPR1 antag = antagonists of human natriuretic peptide receptor Npr1. Potency, µM (doses to about 46.3 µM), without a hit: top-dose activity change, negative = inhibition, usual class: inhibitors. AID 1347048. hit rate 1.6% among 76,000. HEK293 hNpr1 GloSensor cGMP, ANP-stimulated luminescence; further: on the % scale 0 is the no-effect control and ±100 the full control effect; nearly all actives have a fitted effect of over 60% in size
Target sequence (P16066 whole entry, looked up): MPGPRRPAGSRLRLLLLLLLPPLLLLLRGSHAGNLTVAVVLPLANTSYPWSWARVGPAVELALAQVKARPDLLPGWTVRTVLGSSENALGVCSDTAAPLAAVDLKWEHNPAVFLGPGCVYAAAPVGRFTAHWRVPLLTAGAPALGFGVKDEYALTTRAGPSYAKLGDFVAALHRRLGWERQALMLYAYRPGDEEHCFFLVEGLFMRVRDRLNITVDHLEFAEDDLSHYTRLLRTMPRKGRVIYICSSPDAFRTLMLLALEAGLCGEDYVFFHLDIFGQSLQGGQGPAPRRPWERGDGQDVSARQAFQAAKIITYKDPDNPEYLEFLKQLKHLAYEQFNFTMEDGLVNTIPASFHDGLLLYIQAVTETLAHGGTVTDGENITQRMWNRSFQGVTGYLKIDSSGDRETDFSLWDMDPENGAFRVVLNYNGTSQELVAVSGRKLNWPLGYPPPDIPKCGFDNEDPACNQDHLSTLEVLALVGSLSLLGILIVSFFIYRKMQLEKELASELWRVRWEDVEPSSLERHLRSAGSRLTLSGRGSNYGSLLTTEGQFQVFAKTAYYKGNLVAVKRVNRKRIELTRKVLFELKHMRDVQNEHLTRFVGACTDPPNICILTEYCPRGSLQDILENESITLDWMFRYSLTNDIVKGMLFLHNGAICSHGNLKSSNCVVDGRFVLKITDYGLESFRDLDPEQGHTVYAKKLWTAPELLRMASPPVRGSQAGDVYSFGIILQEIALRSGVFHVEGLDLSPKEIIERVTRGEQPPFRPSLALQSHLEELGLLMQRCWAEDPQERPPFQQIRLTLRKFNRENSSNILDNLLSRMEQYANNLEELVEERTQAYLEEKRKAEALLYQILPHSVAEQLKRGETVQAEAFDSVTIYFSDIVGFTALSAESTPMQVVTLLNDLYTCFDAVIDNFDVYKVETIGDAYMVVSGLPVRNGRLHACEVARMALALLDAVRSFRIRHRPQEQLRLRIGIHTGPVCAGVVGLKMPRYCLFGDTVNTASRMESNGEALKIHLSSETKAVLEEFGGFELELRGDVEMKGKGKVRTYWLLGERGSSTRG
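HEK293 cells stably expressing human Npr1 and cGMP GloSensor pGS-40F, loaded 2 h with 2% GloSensor reagent, given compound 30 min at room temperature. Luminescence read before and 20 min after 0.1 nM hNppA.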
FLuc inh = blocks purified firefly luciferase enzyme activity | purified P. pyralis luciferase, luminescence, biochemical | Potency, µM (highest dose often 115 µM), hits mostly inhibitors | hit rate 2.5% among 76,000 | P08659; active means well fitted curve in the direction sought with a large enough effect; inconclusive means small, poorly fitted or top-dose-only effect, or another doubt; inactive means no such curve, though single readings can be large; an effect the other way counts as inactive or inconclusive; further: on the % scale 0 is the no-effect control and ±100 the full control effect; nearly all actives have a fitted effect of over 65% in size
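Luminescence read by CCD imaging after purified firefly luciferase (10nM final) was added to substrate buffer holding 10uM D-luciferin and 10uM ATP, pH 7.5, pre-dosed with compound.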
NIH3T3 tox = cytotoxic compounds in NIH 3T3 cells | hit rate 4.3% among 94,000 | NIH 3T3 viability, CellTiter-Glo ATP luminescence, 48-72 h | AID 1345082 | Potency, µM (doses to about 96.7 µM), for inactives: at the highest dose activity change, negative = cytotoxicity, actives largely listed as inhibitors; active means well fitted curve in the direction sought with a large enough effect; inconclusive means small, poorly fitted or top-dose-only effect, or another doubt; inactive means no such curve, though single readings can be large; an effect the other way counts as inactive or inconclusive; further: on the % scale 0 is the no-effect control and ±100 the full control effect; nearly all actives have a fitted effect of over 55% in size
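NIH 3T3 cells at 400 cells/well received 23 nL of compound by pintool and were incubated 48 or 72 h at 37 °C. Viability was read as ATP-coupled CellTiter-Glo luminescence.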
Npr1 antag conf = hNpr1 antagonism, confirmation assay; shares compounds with NPR1 antag; HEK293 hNpr1 cGMP GloSensor luminescence, ANP-stimulated; Potency, µM (doses to about 57.6 µM), without a hit: at the highest dose activity change, negative = inhibition, most hits filed as inhibitors; hit rate 76% among 1,400; AID 1347044; further: nearly all actives have a fitted effect of over 70% in size
NPR2 antag = selectivity test of Npr1 antagonists against human Npr2; Potency, µM (doses to about 57.6 µM), inactives show at the highest dose activity change, negative = inhibition, actives largely listed as inhibitors; AID 1347046; hit rate 67% among 1,400; shares compounds with NPR1 antag; HEK293 hNpr2 GloSensor cGMP luminescence, CNP-stimulated; further: nearly all actives have a fitted effect of over 70% in size
FLuc inh counter = counter-screen for Npr1 antagonists: firefly luciferase inhibitors. purified FLuc enzyme, luminescence, Km substrate. hit rate 0.7% among 1,400. AID 1347047. Potency, µM (titrated, usually from 57.6 µM), inactives show at the highest dose activity change, negative = inhibition, most hits filed as inhibitors. shares compounds with NPR1 antag; active means well fitted curve in the direction sought with a large enough effect; inconclusive means small, poorly fitted or top-dose-only effect, or another doubt; inactive means no such curve, though single readings can be large; an effect the other way counts as inactive or inconclusive; further: series mostly up to about 58 µM; 0% is about no effect
GloSensor cGMP = counter-screen for Npr1 antagonists: GloSensor control cell line. shares compounds with NPR1 antag. AID 1347051. hit rate 69% among 1,400. Potency, µM (top dose mostly 57.6 µM), without a hit: at the highest dose activity change, negative = inhibition, actives largely listed as inhibitors. HEK293 GloSensor cGMP, SNP-stimulated, luminescence; further: on the % scale 0 is the no-effect control and ±100 the full control effect; nearly all actives have a fitted effect of over 70% in size
Numbers without * were called inactive; i = inactive; ? = inconclusive; / = no result shown; [ ] = another dose, or the depositor's remark. Unless noted, the call rests on the fitted dose curve. Potency means the concentration at half of the fitted maximal effect.

SMILES | HEK293 tox | NPR1 antag | FLuc inh | NIH3T3 tox | Npr1 antag conf | NPR2 antag | FLuc inh counter | GloSensor cGMP
O=C(O)c1ccc(CN2CC(CNC(=O)c3ccccc3)C3(C2)CN(c2ccccc2)C3)cc1 (centres undefined) | 5% | 0% | i | ? | / | / | / | /
O=C(c1cccc(F)c1)N1CC(Oc2ccc(-c3noc(C4CCOCC4)n3)cc2)C1 | ? | 6.3µM* | i | ? | 4.3µM* | 5.4µM* | -6% | 3.4µM*
CNC(=O)c1cc(C)nc2onc(C3CCN(C(=O)NC(C)C)CC3)c12 | 0% | / | / | -19% | / | / | / | /
CCN1c2cc(C(=O)Nc3ccccc3)ccc2C(=O)N2CCCCC21 (centres undefined) | ? | 0% | ? | ? | / | / | / | /
COc1ccc(NC(=O)Cn2c(N(C)Cc3ccccc3)nc(C)cc2=O)cc1Cl | ? | 11µM* | i | ? | 11µM* | 11µM* | -2% | 9.7µM*
Cc1noc(-c2ccco2)c1C(=O)NCc1cccc2ccccc12 | ? | 13µM* | i | ? | 24µM* | ? | 3% | 31µM*
CC(=O)Nc1ccc(CN2CC(Oc3ccc(F)c(C)c3)C2)cc1 | ? | -3%[70.6 µM] | i | ? | / | / | / | /
COc1cc2c(cc1CN1CCN(c3ccc(C#N)cc3)C(=O)C1)CCC2 | -21% | -5% | i | -28% | / | / | / | /
CCCc1cc(C(=O)N(C)CCOc2ccccc2CC)n(C)n1 | ? | 7.1µM* | i | 40µM* | 7.7µM* | 11µM* | 0% | 7.7µM*
O=C(NCc1ccccc1)Nc1cccc(-c2nnc3n2CCCC3)c1 | ? | -3% | i | -14% | / | / | / | /
COCc1cc(NCCSCc2ccccc2C)ncn1 | ? | 11µM* | i | ? | 22µM* | 19µM* | 2% | 15µM*
COc1ccccc1CN1CCCn2nc(C)c(-c3ccccc3C(N)=O)c21 | 22µM* | 14µM* | i | ? | 13µM* | 31µM* | 1%[86.2 µM] | 9.9µM*
CN(Cc1ccc(F)cc1)c1ccc2ncc(Nc3ccnc(N4CCOCC4)c3)n2n1 | ? | 10µM* | i | ? | 25µM* | 16µM* | -3%[86.2 µM] | 18µM*
Fc1ccc(OC2CN(CC3CCCCC3)C2)cc1F | ? | 14%[70.6 µM] | i | ? | / | / | / | /
O=C(NC1CCN(c2nc3ncccc3o2)C1)c1ccc(F)cc1 (centres undefined) | 0% | / | / | -13% | / | / | / | /
CCCC(=O)N1Cc2ccccc2CC2(CCN(Cc3ccc(C(F)(F)F)nc3)CC2)C1 | ? | / | / | -26% | / | / | / | /
CCn1cc(-c2cc3c(cn2)CN(Cc2ccncc2)CCN3)cn1 | ? | -1%[70.6 µM] | ? | -37%[138 µM] | / | / | / | /
O=C(c1cc(F)ccc1F)N1CCN(c2cc(-c3ccc(Cl)cc3)[nH]n2)CC1 | 35µM* | ? | i | 28µM* | 27µM* | 24µM* | 1% | 31µM*
O=C1COc2ccc(OCc3ccc(F)cc3)nc2CN1CCOc1ccccc1 | ? | 32µM* | i | ? | 35µM* | 35µM* | -3%[86.2 µM] | 28µM*
COCCNC(=O)C[C@@H]1C[C@@H](C(C)C)[C@H](CNS(C)(=O)=O)C=C1C | 2%[172 µM] | -3%[70.6 µM] | i | 4%[138 µM] | / | / | / | /
C#CCNC(=O)c1cn2cc(-c3ccc(OC)cc3)sc2n1 | -17%[172 µM] | / | / | -26%[138 µM] | / | / | / | /
CC(=O)c1cccc(NC(=O)O[C@@H]2CO[C@H]3[C@@H]2OC[C@@H]3NC(=S)NC2CCCCC2)c1 | ? | 18µM* | i | ? | 24µM* | 24µM* | 0% | ?
COCCNC(=O)c1cnc2c(c1)N(C(=O)Cc1ccc(C(C)C)cc1)CCC2 | ? | 1%[70.6 µM] | i | -14%[138 µM] | / | / | / | /
O=C(c1ccc(F)cc1)N1CCC(Cc2nc(-c3ccc(F)cc3)no2)CC1 | ? | 1.4µM* | i | ? | 1.7µM* | 2.7µM* | -1% | 1.9µM*
COCc1nc(-c2ccc(OC3CCN(Cc4ccc(C(F)(F)F)cc4)C3)cc2)no1 (centres undefined) | ? | 7.9µM* | i | ? | 8.6µM* | 11µM* | 2% | 7.7µM*
SMILES | HEK293 tox | NPR1 antag | FLuc inh | NIH3T3 tox | Npr1 antag conf | NPR2 antag | FLuc inh counter | GloSensor cGMP
O=C(Nc1ccc(Cl)cc1Cl)c1ccc2cc[nH]c2n1 | -9% | / | / | -6% | 1.7µM* | 2.7µM* | 0.15µM* | 2.4µM*
Cc1ccc(NC(=O)CN2C(=O)NC(c3ccc(Cl)cc3)C3=C2COC3=O)c(Cl)c1 (centres undefined) | 45µM* | ? | i | ? | ? | -28% | 4% | -20%
CCC(Cn1cnc(-c2ccccc2)c1-c1ccc(C#N)cc1)N1CCN(C)CC1 (centres undefined) | 79µM* | 11µM* | i | ? | 24µM* | 17µM* | 3% | -6%
O=C(O)COc1ccc(-c2nccc3c2C(=O)N(Cc2cccc(C(F)(F)F)c2)CC(CNC(=O)C2CCOCC2)O3)cc1 (centres undefined) | ? | ? | i | ? | 8.6µM* | ? | 5% | 5.4µM*
COc1ccc(C(=O)NC2CCN(c3cc(-c4ccc(F)cc4)[nH]n3)CC2)c(C)c1 | ? | 0% | i | ? | ? | ? | 2% | -20%
C=CCN1C[C@H]2COc3cc(OC)ccc3[C@H]2N(C(=O)c2ccc(C)cc2)CCC1=O | -6% | / | / | ? | / | / | / | /
COc1cccc(N2CCN(c3nc(C(=O)NCc4ccncc4)cs3)CC2)c1 | 35µM* | ? | i | ? | 27µM* | 22µM* | -18% | 27µM*
O=C(COc1ccc(Cl)cc1)N1CCC(Cc2nc(-c3ccccc3)no2)CC1 | 40µM* | 14µM* | i | ? | 12µM* | 14µM* | -2% | 12µM*
Cc1nn2c(c1-c1ccccc1Oc1ccccc1)N(C(=O)Cc1cccc(F)c1)CCC2 | ? | ? | i | 40µM* | ? | ? | 1% | -23%

Assay outcomes (PubChem)
